From PubChem BioAssay (NCATS) come the findings set out here.

Records with an inconclusive call do not appear. A number with no mark means an inactive call. Calls of active or inactive are those of the source. Calls come from the whole dose curve; as a rule, active = well fitted inhibition curve with a large enough effect; inconclusive = small, poorly fitted or top-dose-only effect; inactive = flat fitted curve, though single readings scatter. Where a SMILES comes first, the peptide text is derived from it. [ ]: non-standard residue; d: D form. Hyp = O=C(O)[CH]1C[CH](O)CN1; Phe(ol) = N[CH](CO)Cc1ccccc1; Iva = CC[C](C)(N)C(=O)O; Aib = CC(C)(N)C(=O)O
% is set by controls: 0 for no effect and ±100 for the full control effect; potency is the fitted concentration of half-maximal effect.

The test relates to HEK293. Put plainly: Cytotoxic Profiling of Annotated Libraries Using Quantitative High-Throughput Screening (AID 1296008). Note: nearly all actives have a fitted effect of over 60% in size. As to conditions: Five cell lines viability, CellTiter-Glo ATP luminescence, 48-72 h; max response: hits give low values. The method, boiled down: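 Cytotoxicity was measured as CellTiter-Glo ATP luminescence, read after 10 min at room temperature. Compound treatment of the cells lasted 48 or 72 hr at 37 degrees Celsius in a qHTS format.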
For the compound `CCn1c(-c2nonc2N)nc2c(C#CC(C)(C)O)ncc(OCC3CCCNC3)c21` (stereo unspecified), the Potency was 0.82 µM (active).
In the case of `COc1cc(OC)c(NC(=O)c2ccc(Cc3cc4c(cc3C)C(C)(C)CCC4(C)C)o2)c(OC)c1`, the Potency is 20.6 µM (active).
Consider `CC(=O)C1(C)CCC2C3C=C(C)C4=CC(=O)CCC4(C)C3CCC21C` (stereo unspecified), for which the Potency was 10.3 µM (active).
With `CO[C@H]1C[C@@H]2CC[C@@H](C)[C@@](O)(O2)C(=O)C(=O)N2CCCC[C@H]2C(=O)O[C@H]([C@@H](C)C[C@@H]2CC[C@@H](O)[C@H](OC)C2)CC(=O)[C@H](C)/C=C(\C)[C@@H](O)[C@@H](OC)C(=O)[C@H](C)C[C@H](C)/C=C/C=C/C=C/1C`, the Potency is 0.0073 µM (active).
Same read-out and setting: the same measure for `O=C(Nc1ccc(C(O)(C(F)(F)F)C(F)(F)F)cc1)c1ccc(C(F)(F)F)cc1`: 10.3 µM (active); for `NC(=O)c1cnc(N[C@@H]2CCCC[C@@H]2N)nc1Nc1cccc(-n2nccn2)c1`: 11.7 µM (active); for `Cc1cc2c(c(=O)o1)C=C1CC[C@H]([C@H](C)Cn3cnc(=N)c4[nH]cnc43)C[C@@H]1O2`: 8.2 µM (active).
For the compound `CC1CCCC(O)CCC/C=C/c2cc(OS(=O)(=O)O)cc(O)c2C(=O)O1` (stereo unspecified), the max response was -20.5%.
Still for that read-out and setting: the figure for `CCC(C)(NC(=O)C(CCC(N)=O)NC(=O)C1CC(O)CN1C(=O)C(C)(C)NC(=O)C(C)(C)NC(=O)C(CC(C)C)NC(=O)CNC(=O)C(NC(=O)C(C)(C)NC(=O)C(C)(C)NC(=O)C(C)(C)NC(=O)C(Cc1ccccc1)NC(C)=O)C(C)C)C(=O)N1CC(O)CC1C(=O)NC(C)(C)C(=O)NC(CO)Cc1ccccc1` (stereo unspecified) (Ac-F[Aib][Aib][Aib]VGL[Aib][Aib][Hyp]Q[Iva][Hyp][Aib][Phe(ol)]; configuration not given here) is -14.6%.
For `CCc1ccccc1OC[C@@H](O)CN[C@H]1CCCc2ccccc21`, the Potency is 23.1 µM (active).
`COc1cc(/C=C2\CCCN([C@@H](C)c3ccc(F)cc3)C2=O)ccc1-n1cnc(C)c1`: the Potency was 13 µM (active).
Take `CC(C)(C[C@@](O)(Cc1cc2ccncc2[nH]1)C(F)(F)F)c1cc(F)ccc1O`: the Potency is 11.6 µM (active).
Take `c1cc(NCCc2c[nH]c3ccccc23)cc(Nc2ccncc2)c1`: the max response was -111%.
For `Cc1nc2ccc(-n3ncc(C(=O)c4cc5ccccc5[nH]4)c3N)cc2[nH]1`, the Potency was 5.8 µM (active).
With `COc1ccc(CN2CCN(C(=O)CCNC(=O)c3ccc(C(C)(C)C)cc3)CC2)cc1`, the Potency was 7.31 µM (active).
As to `C=C1CC2OC(=O)C(COC)C2C(OC(=O)/C(C)=C\C)CC2(C)OC1=CC2=O` (stereo unspecified), the Potency is 4.53 µM (active).
For the compound `COc1ccc(CCc2nc3c(C)c(-c4c(C)noc4C)c(C)cc3n2CCN2CCOCC2)cc1`, the Potency was 23.1 µM (active).
For the compound `CC(=O)NC(C(=O)O[C@H]1CCC(C)(C)[C@@H]2CC=C3C(=O)OCC3(O)[C@@]12C)C(C)C` (stereo partly specified), the max response is -20.5%.
With `C#Cc1cccc(Nc2nc3cc(C(=O)O)ccc3c3cncnc23)c1`, the Potency was 16.4 µM (active).
Take `COC(=O)N1CC2(CC2)C[C@H](C(=O)NO)[C@H]1C(=O)N1CCN(c2ccccc2)CC1`: the Potency was 23.4 µM (active).
Turning to `CCn1c(-c2nonc2N)nc2c(C#CCO)ncc(OCCCN)c21`, the Potency was 7.31 µM (active).
On the same count and under the same terms, the figure for `C=C[C@@]1(C)C=C2C(=O)C(O)=C3[C@](C)(C(=O)O)CC[C@@H]4C[C@]34[C@]2(O)C(=O)C1` is 1.8 µM (active); for `Cc1nc(NC(=O)N2CCCC2C(N)=O)sc1-c1ccnc(C(C)(C)C(F)(F)F)c1` (stereo unspecified) it is 10.3 µM (active).
The same measure, in the same setting: the same measure for `Nc1nc(Cl)nc2c1ncn2C1OC(CO)C(O)C1F` (stereo unspecified): 2.06 µM (active); for `O=C(Nc1ccc(CN2CCOCC2)cc1)c1ccc(-c2cccc(Cl)c2)o1`: 9.2 µM (active).
Consider `COc1ccc2c(c1)C(C(=O)N(Cc1ccc(N(C)C)cc1)c1ccc(C(C)C)cc1)CCC2` (stereo unspecified), for which the Potency is 11.6 µM (active).
Take `COc1cccc(-c2cn(-c3ccc(CCN4CCC(O)CC4)cc3)c3ncnc(N)c23)c1`: the Potency was 8.2 µM (active).
Regarding `COc1cc2c(Nc3cc(F)c(Cl)c(Cl)c3)ncnc2cc1OCC1CCCN(C)CCC1`, the Potency is 8.2 µM (active).
In the case of `COc1ccc2nc(-c3cc(OC)c(OC)c(OC)c3)cc(C(=O)NCC(=O)Nc3ccc(C(C)=O)cc3)c2c1`, the Potency is 7.31 µM (active).
Same read-out and setting: the same measure for `COc1ccc(-c2ccc3c(N4CCOCC4C)nc(N4CCOCC4C)nc3n2)cc1CO` (stereo unspecified): 0.146 µM (active); for `COc1cc2c(cc1NS(=O)(=O)c1ccc(Br)cc1C)n(C)c(=O)n2C`: 1.46 µM (active).
